# Test system: T1, VEGFR2
# T1 construct: gene KDR
# Conditions: concentration: 1 μM, replicates: in singlicate; n = 1
# 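Also: KINOMEscan kinase panel screen.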
row,SMILES,%Inh [%]
1,Cn1cnc2c(N)ncnc21 [SKF-97623],100
2,Cl.Cl.Cl.N#Cc1ccc(CCNc2nccc(-c3cccc(CN4CCNCC4)c3)n2)cc1 [GSK2137462],0
3,O=C1NC(=O)C(c2ccc(Cl)cc2)=C1Nc1ccc(O)cc1 [SB-340867],0
4,CC[C@@H]1CO[C@H](C(=O)Nc2ccccc2)CN1c1cc(-c2ccc3c(N)n[nH]c3c2)nc(NC)n1 [GSK2376236],8
5,Cc1c(Cn2c3ccccc3n3c(=O)cc(N4CCOCC4)nc23)cccc1C(F)(F)F [GSK2306394],0
6,CSc1ccc(-c2nc3n(c2-c2ccncc2)CCC3)cc1 [SKF-105561],11
7,Cc1ccc(-c2nc(Nc3ccncc3)c3ccccc3n2)s1 [GSK189015],0
8,Cc1ccc(NC(=O)Nc2ccc(Cl)cc2)cc1-c1ccc(C(=O)Nc2ccncc2)cc1 [GSK1398472],9
9,CC(C)c1ccc(O)cc1Nc1ccnc2ccc(C(F)(F)F)cc12 [GW482059],0
10,CC(C)c1cc(-c2ccc3c(N)n[nH]c3c2)nc(N)n1 [GSK2250882],0
11,Fc1ccc(-c2nc3n(c2-c2ccncc2)CCS3)cc1 [GI98581],0
12,Cc1cccc2c(-c3ccncn3)c(-c3ccc(F)cc3)nn12 [GW515532],5
13,COc1cccc(NC(=O)Nc2ccc(C)c(-c3ccc(C(=O)Nc4ccncc4)cc3)c2)c1 [GSK1398474],6
14,CNC(=O)c1ccc(C)c(-n2c(C)cc(OCc3ccc(F)cc3F)c(Br)c2=O)c1,0
15,Cc1ccc(NC(=O)c2ccc(Cl)cc2)cc1-c1ccc(C(=O)Nc2ccncc2)cc1 [GSK1398467],0
16,O=C(Nc1n[nH]c2nc(-c3cccs3)c(Br)cc12)C1CCCC1 [SB-743341],28
17,COc1ccc2cc(-c3nc(-c4ccccc4C(C)C)[nH]c3-c3ccncc3)ccc2c1 [SB-660566],0
18,COc1cc2ncnc(Nc3cccc(Br)c3)c2cc1OC.Cl [GI230329],0
19,O=c1cc(N2CCOCC2)nc2n(Cc3cccc(Cl)c3Cl)c3ccccc3n12 [GSK2299009],7

row,SMILES,%Inh [%]
1,CC(=O)c1c(C)c2cnc(Nc3ccn(C)n3)nc2n(C2CCCC2)c1=O,0
2,CN1c2ccc(-c3ccc(C(N)=O)cc3)cc2-c2[nH]ncc2S1(=O)=O,21
3,COc1ccc(Nc2nccc(NCCNC(=O)Nc3cc(C)ccc3C)n2)cc1 [GSK1379899],2
4,Nc1cccc(-c2ccc3c(N)n[nH]c3c2)n1 [GSK2192730],19
5,CNc1nc(-c2ccc3c(N)n[nH]c3c2)cc(N2C[C@@H](C(=O)Nc3ccccc3)CC[C@H]2C)n1 [GSK2298859],0
6,Cc1ccc(NC(=O)Nc2ccccc2F)cc1-c1ccc(C(=O)Nc2ccncc2)cc1 [GSK1398477],0
7,c1ccc(-c2ccnc3[nH]ccc23)cc1 [SB-693578],32
8,O=C(Nc1n[nH]c2nc(-c3cccs3)c(Br)cc12)C1CC1 [SB-735297],0
9,Cn1cncc1C(=O)NC1CCN(c2ccnc(Nc3ccc(F)cc3)n2)C1 (centres unmarked) [GSK1379717],17
10,COc1ccc(Nc2nccc(N3CCC(NC(=O)C(C)c4ccc(Cl)cc4)CC3)n2)cc1 (centres unmarked) [GSK1379812],1
11,CCc1ccc(-c2ccc3c(c2)-c2n[nH]cc2S(=O)(=O)N3C)cc1,0
12,CS(=O)(=O)CCNCc1nc(-c2ccc3ncnc(Nc4ccc(OCc5ccccc5)c(Cl)c4)c3c2)cs1.Cl [GW582764],0
13,Cc1ccc(NC(=O)Nc2ccc(Cl)c(C(F)(F)F)c2)cc1-c1ccc(C(=O)Nc2ccncc2)cc1 [GSK1398470],0
14,Fc1ccc(-c2nn3cccc(F)c3c2-c2ccncc2)cc1 [GW475620],1
15,CNc1nc(-c2ccc3c(N)n[nH]c3c2)cc(N2C[C@@H](C(=O)NC3CCCCC3)OC[C@H]2C)n1 [GSK2375584],17
16,Cn1cncc1-c1cc2c(Nc3ccc(OCc4ccccc4)cc3)ncnc2cn1 [GW281179],0
17,Fc1ccc(-c2nc[nH]c2-c2ccncc2)cc1 [SB-217360],0
18,COc1cccc(C2=C(Nc3cc(Cl)c(O)c(Cl)c3)C(=O)NC2=O)c1 [SB-390767],0

# Test system: T2, VPS34
# T2 construct: gene PIK3C3
# Conditions: concentration: 1 μM, replicates: in singlicate; n = 1
row,SMILES,%Inh [%]
1,Cn1cnc2c(N)ncnc21 [SKF-97623],0
2,Cl.Cl.Cl.N#Cc1ccc(CCNc2nccc(-c3cccc(CN4CCNCC4)c3)n2)cc1 [GSK2137462],7
3,O=C1NC(=O)C(c2ccc(Cl)cc2)=C1Nc1ccc(O)cc1 [SB-340867],2
4,CC[C@@H]1CO[C@H](C(=O)Nc2ccccc2)CN1c1cc(-c2ccc3c(N)n[nH]c3c2)nc(NC)n1 [GSK2376236],12
5,Cc1c(Cn2c3ccccc3n3c(=O)cc(N4CCOCC4)nc23)cccc1C(F)(F)F [GSK2306394],80
6,CSc1ccc(-c2nc3n(c2-c2ccncc2)CCC3)cc1 [SKF-105561],19
7,Cc1ccc(-c2nc(Nc3ccncc3)c3ccccc3n2)s1 [GSK189015],0
8,Cc1ccc(NC(=O)Nc2ccc(Cl)cc2)cc1-c1ccc(C(=O)Nc2ccncc2)cc1 [GSK1398472],0
9,CC(C)c1ccc(O)cc1Nc1ccnc2ccc(C(F)(F)F)cc12 [GW482059],15
10,CC(C)c1cc(-c2ccc3c(N)n[nH]c3c2)nc(N)n1 [GSK2250882],9
11,Fc1ccc(-c2nc3n(c2-c2ccncc2)CCS3)cc1 [GI98581],21
12,Cc1cccc2c(-c3ccncn3)c(-c3ccc(F)cc3)nn12 [GW515532],30
13,COc1cccc(NC(=O)Nc2ccc(C)c(-c3ccc(C(=O)Nc4ccncc4)cc3)c2)c1 [GSK1398474],0
14,CNC(=O)c1ccc(C)c(-n2c(C)cc(OCc3ccc(F)cc3F)c(Br)c2=O)c1,0
15,Cc1ccc(NC(=O)c2ccc(Cl)cc2)cc1-c1ccc(C(=O)Nc2ccncc2)cc1 [GSK1398467],0
16,O=C(Nc1n[nH]c2nc(-c3cccs3)c(Br)cc12)C1CCCC1 [SB-743341],0
17,COc1ccc2cc(-c3nc(-c4ccccc4C(C)C)[nH]c3-c3ccncc3)ccc2c1 [SB-660566],0
18,COc1cc2ncnc(Nc3cccc(Br)c3)c2cc1OC.Cl [GI230329],41
19,O=c1cc(N2CCOCC2)nc2n(Cc3cccc(Cl)c3Cl)c3ccccc3n12 [GSK2299009],96.7

row,SMILES,%Inh [%]
1,CC(=O)c1c(C)c2cnc(Nc3ccn(C)n3)nc2n(C2CCCC2)c1=O,3
2,CN1c2ccc(-c3ccc(C(N)=O)cc3)cc2-c2[nH]ncc2S1(=O)=O,0
3,COc1ccc(Nc2nccc(NCCNC(=O)Nc3cc(C)ccc3C)n2)cc1 [GSK1379899],4
4,Nc1cccc(-c2ccc3c(N)n[nH]c3c2)n1 [GSK2192730],1
5,CNc1nc(-c2ccc3c(N)n[nH]c3c2)cc(N2C[C@@H](C(=O)Nc3ccccc3)CC[C@H]2C)n1 [GSK2298859],7
6,Cc1ccc(NC(=O)Nc2ccccc2F)cc1-c1ccc(C(=O)Nc2ccncc2)cc1 [GSK1398477],11
7,c1ccc(-c2ccnc3[nH]ccc23)cc1 [SB-693578],0
8,O=C(Nc1n[nH]c2nc(-c3cccs3)c(Br)cc12)C1CC1 [SB-735297],6
9,Cn1cncc1C(=O)NC1CCN(c2ccnc(Nc3ccc(F)cc3)n2)C1 (centres unmarked) [GSK1379717],0
10,COc1ccc(Nc2nccc(N3CCC(NC(=O)C(C)c4ccc(Cl)cc4)CC3)n2)cc1 (centres unmarked) [GSK1379812],0
11,CCc1ccc(-c2ccc3c(c2)-c2n[nH]cc2S(=O)(=O)N3C)cc1,4
12,CS(=O)(=O)CCNCc1nc(-c2ccc3ncnc(Nc4ccc(OCc5ccccc5)c(Cl)c4)c3c2)cs1.Cl [GW582764],0
13,Cc1ccc(NC(=O)Nc2ccc(Cl)c(C(F)(F)F)c2)cc1-c1ccc(C(=O)Nc2ccncc2)cc1 [GSK1398470],0
14,Fc1ccc(-c2nn3cccc(F)c3c2-c2ccncc2)cc1 [GW475620],15
15,CNc1nc(-c2ccc3c(N)n[nH]c3c2)cc(N2C[C@@H](C(=O)NC3CCCCC3)OC[C@H]2C)n1 [GSK2375584],0
16,Cn1cncc1-c1cc2c(Nc3ccc(OCc4ccccc4)cc3)ncnc2cn1 [GW281179],0
17,Fc1ccc(-c2nc[nH]c2-c2ccncc2)cc1 [SB-217360],26
18,COc1cccc(C2=C(Nc3cc(Cl)c(O)c(Cl)c3)C(=O)NC2=O)c1 [SB-390767],0
